According to PubChem BioAssay (EPA / NIEHS):
“And” between values parts separate entries of the source, which are not always exact repeats. Equal entries are not always repeated. Some compounds were tested as several samples or in several runs, with calls that do not always agree. The source made the active and inactive calls. Rule for the calls: active = hit-call score of the fitted dose curve at least 0.9, where 1 is the maximum; inactive = score below 0.9.

Key:
Conditions in all cases: mRNA level, 48 h; actives raise or lower the signal
[1] = read-out: Bcl-2 (BID) gene, BID (gene 637); assay: LTEA_HepaRG_BID: Life Technologies and Expression Analysis (LTEA) Assay for Bcl-2 (BID) gene using HepaRG (AID 2283476)
Procedure, shortened: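 Gain or loss of BID expression is fitted relative to 0.5% DMSO vehicle. Human HepaRG liver cells received a 48 h chemical exposure over an eight-point concentration range.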

Caspase-3 (Homo sapiens) = Caspase-3 (Homo sapiens) (UniProt P42574); assay: LTEA_HepaRG_CASP3: Life Technologies and Expression Analysis (LTEA) Assay for cysteine-aspartic acid protease (CASP3) using HepaRG (AID 2283477)
Procedure, shortened: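 Differentiated HepaRG cells, plated 48 h, were treated in duplicate in serum-free induction medium for 48 h with eight half-log concentrations up to 100 uM in 0.5% DMSO. CASP3 mRNA measured by qRT-PCR, normalized to ACTB, GAPDH, POLR2A.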

[2] = read-out: Cytochrome P450 (CYP24A1), CYP24A1 (gene 1591); assay: LTEA_HepaRG_CYP24A1: Life Technologies and Expression Analysis (LTEA) Assay for Cytochrome P450 (CYP24A1) using HepaRG (AID 2283478)
Procedure, shortened: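 HepaRG cells plated 48 h, then exposed in duplicate in serum-free induction medium for 48 h to 8-point half-log series from 100 uM in 0.5% DMSO. CYP24A1 mRNA by Fluidigm qRT-PCR, normalized to ACTB, GAPDH, POLR2A; bidirectional fit versus DMSO.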

[3] = read-out: Cytochrome P450 (CYP1A2), CYP1A2 (gene 1544); assay: LTEA_HepaRG_CYP1A2: Life Technologies and Expression Analysis (LTEA) Assay for Cytochrome P450 (CYP1A2) using HepaRG (AID 2283479)
Procedure, shortened: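 Differentiated human HepaRG cells in serum-free induction medium exposed 48 hours in duplicate to 8 half-log concentrations from 100 uM, 0.5% DMSO. CYP1A2 mRNA quantified by qRT-PCR, normalized to ACTB, GAPDH and POLR2A; bidirectional fitting versus DMSO.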

[4] = read-out: cysteine-aspartic acid protease (CASP8), CASP8 (gene 841); assay: LTEA_HepaRG_CASP8: Life Technologies and Expression Analysis (LTEA) Assay for cysteine-aspartic acid protease (CASP8) using HepaRG (AID 2283480)
Procedure, shortened: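 HepaRG, 48 h exposure, duplicate wells; 8 conc, half-log from 100 uM, 0.5% DMSO. Serum-free induction medium. CASP8 mRNA by TaqMan qRT-PCR, norm. ACTB/GAPDH/POLR2A; gain/loss fitted vs DMSO.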

[5] = read-out: Cytochrome P450 (CYP2B6), CYP2B6 (gene 1555); assay: LTEA_HepaRG_CYP2B6: Life Technologies and Expression Analysis (LTEA) Assay for Cytochrome P450 (CYP2B6) using HepaRG (AID 2283481)
Procedure, shortened: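 Differentiated human HepaRG cells in serum-free induction medium, dosed in duplicate for 48 h over 8 half-log concentrations topping at 100 uM (0.5% DMSO). CYP2B6 mRNA measured by TaqMan qRT-PCR, normalized to ACTB, GAPDH, POLR2A; bidirectional fit versus DMSO.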

[6] = read-out: Cytochrome P450 2C19 (Homo sapiens) (UniProt P33261); assay: LTEA_HepaRG_CYP2C19: Life Technologies and Expression Analysis (LTEA) Assay for CYP2C19 using HepaRG (AID 2283482)
Procedure, shortened: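 Differentiated HepaRG cells in serum-free induction medium exposed 48 h in duplicate, 8 concentrations from 100 uM by half-log steps in 0.5% DMSO. CYP2C19 mRNA measured by TaqMan qRT-PCR, normalized to ACTB, GAPDH, POLR2A. Bidirectional fit versus DMSO.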

CYP2C8 (gene 1558) = assay: LTEA_HepaRG_CYP2C8: Life Technologies and Expression Analysis (LTEA) Assay for CYP2C8 using HepaRG (AID 2283483)
Procedure, shortened: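 CYP2C8 mRNA induction or loss, by qRT-PCR normalized to ACTB/GAPDH/POLR2A, is read in HepaRG cells after 48 h treatment. Concentrations run from 100 uM down in half-log dilutions, with 0.5% DMSO as vehicle and baseline.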

CYP2C9 (gene 1559) = assay: LTEA_HepaRG_CYP2C9: Life Technologies and Expression Analysis (LTEA) Assay for CYP2C9 using HepaRG (AID 2283484)
Procedure, shortened: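 Cells plated 48 h, switched to serum-free induction medium, then treated in duplicate for 48 h at eight concentrations (max 100 uM, 0.5% DMSO). RNA then analysed by qRT-PCR for CYP2C9; curves fitted in both directions relative to DMSO.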

[7] = read-out: Cytochrome P450 3A4 (Homo sapiens) (UniProt P08684); assay: LTEA_HepaRG_CYP3A4: Life Technologies and Expression Analysis (LTEA) Assay for CYP3A4 using HepaRG (AID 2283487)
Procedure, shortened: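 CYP3A4 transcript measured by TaqMan qRT-PCR and normalized to three housekeeping genes after 48 h chemical exposure of human HepaRG cells. Top concentration 100 uM, half-log steps, 0.5% DMSO vehicle; gain or loss fitted against DMSO baseline.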

[8] = read-out: DNA damage-inducible transcript 3 (DDIT3), DDIT3 (gene 1649); assay: LTEA_HepaRG_DDIT3: Life Technologies and Expression Analysis (LTEA) Assay for DNA damage-inducible transcript 3 (DDIT3) using HepaRG (AID 2283488)
Procedure, shortened: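 Changes in DDIT3 transcript, in either direction relative to 0.5% DMSO vehicle, were quantified by TaqMan qRT-PCR after 48 h chemical exposure of HepaRG cells at 8 concentrations, maximum 100 uM.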

[9] = read-out: Early growth response protein 1 (EGR1) transcription factor, EGR1 (gene 1958); assay: LTEA_HepaRG_EGR1: Life Technologies and Expression Analysis (LTEA) Assay for Early growth response protein 1 (EGR1) transcription factor using HepaRG (AID 2283490)
Procedure, shortened: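 Read-out is EGR1 mRNA level by qRT-PCR, normalized to three housekeeping genes and analysed for gain or loss of signal against 0.5% DMSO. Source cells: human HepaRG, treated 48 h at up to 100 uM in half-log dilutions.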

[10] = read-out: Ezrin (EZR), EZR (gene 7430); assay: LTEA_HepaRG_EZR: Life Technologies and Expression Analysis (LTEA) Assay for Ezrin (EZR) using HepaRG (AID 2283491)
Procedure, shortened: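 HepaRG, 48 h chemical exposure, 8-pt half-log series from 100 uM, 0.5% DMSO vehicle, duplicates. Read-out: EZR mRNA by TaqMan qRT-PCR (Fluidigm array), housekeeping-normalized; bidirectional curve fit vs DMSO baseline.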

[11] = read-out: Cytochrome P450 3A7 (Homo sapiens) (UniProt P24462); assay: LTEA_HepaRG_CYP3A7: Life Technologies and Expression Analysis (LTEA) Assay for CYP3A7 using HepaRG (AID 2283492)
Procedure, shortened: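 Differentiated HepaRG cells in serum-free induction medium exposed 48 h in duplicate to 8-point half-log series from 100 uM top in 0.5% DMSO. CYP3A7 mRNA by qRT-PCR, normalized to ACTB/GAPDH/POLR2A, bidirectional fit versus DMSO.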

[12] = read-out: Fatty Acid-Binding Protein 1 (FABP1), FABP1 (gene 2168); assay: LTEA_HepaRG_FABP1: Life Technologies and Expression Analysis (LTEA) Assay for Fatty Acid-Binding Protein 1 (FABP1) using HepaRG (AID 2283494)
Procedure, shortened: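 HepaRG, 48 h post-plating switched to serum-free induction medium, then dosed 48 h (duplicate, 8 pts, ≤100 uM, 0.5% DMSO). RNA → Fluidigm TaqMan qRT-PCR, FABP1 normed to ACTB/GAPDH/POLR2A. Bidirectional curve fit vs DMSO.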

[13] = read-out: Cytochrome P450 4A22 (Homo sapiens) (UniProt Q5TCH4); assay: LTEA_HepaRG_CYP4A22: Life Technologies and Expression Analysis (LTEA) Assay for Cytochrome P450 4A22 (CYP4A22) using HepaRG (AID 2283495)
Procedure, shortened: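 Differentiated HepaRG cells in serum-free induction medium exposed 48 h in duplicate to eight half-log concentrations up to 100 uM in 0.5% DMSO. CYP4A22 mRNA quantified by TaqMan qRT-PCR, normalized to ACTB, GAPDH and POLR2A; bidirectional fit versus DMSO.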

CYP3A5 (gene 1577) = assay: LTEA_HepaRG_CYP3A5: Life Technologies and Expression Analysis (LTEA) Assay for CYP3A5 using HepaRG (AID 2283493)
Procedure, shortened: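 mRNA induction or loss of CYP3A5 assessed in HepaRG after 48 h dosing, 100 uM top concentration, duplicate wells; TaqMan qRT-PCR with ACTB, GAPDH, POLR2A normalization; 0.5% DMSO as negative control.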

[14] = read-out: Pro-epidermal growth factor (Homo sapiens) (UniProt P01133); assay: LTEA_HepaRG_EGF: Life Technologies and Expression Analysis (LTEA) Assay for Epidermal growth factor (EGF) using HepaRG (AID 2283489)
Procedure, shortened: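 HepaRG cells (~100,000/well, 48 h pre-culture) exposed in duplicate for 48 h in serum-free induction medium to 8 half-log concentrations up to 100 uM in 0.5% DMSO. EGF mRNA by qRT-PCR, normalized to ACTB/GAPDH/POLR2A; bidirectional fit versus DMSO.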

Measured: AC50

Cytochrome P450 2C19 (Homo sapiens), sequence (P33261 whole entry, looked up): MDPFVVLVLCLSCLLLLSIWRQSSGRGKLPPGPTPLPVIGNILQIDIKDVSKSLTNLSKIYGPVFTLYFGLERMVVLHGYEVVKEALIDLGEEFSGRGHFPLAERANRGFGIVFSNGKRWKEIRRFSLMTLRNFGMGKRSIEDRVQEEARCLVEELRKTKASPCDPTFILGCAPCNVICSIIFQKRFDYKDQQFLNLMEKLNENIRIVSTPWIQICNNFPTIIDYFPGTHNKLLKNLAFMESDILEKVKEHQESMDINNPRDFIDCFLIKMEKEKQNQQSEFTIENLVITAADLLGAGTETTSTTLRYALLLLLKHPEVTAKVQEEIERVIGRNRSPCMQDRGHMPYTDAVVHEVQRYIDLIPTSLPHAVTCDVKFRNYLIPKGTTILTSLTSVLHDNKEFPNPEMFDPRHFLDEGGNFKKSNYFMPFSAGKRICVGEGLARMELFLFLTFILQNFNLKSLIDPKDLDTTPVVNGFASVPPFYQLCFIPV
Caspase-3 (Homo sapiens), sequence (P42574 whole entry, looked up): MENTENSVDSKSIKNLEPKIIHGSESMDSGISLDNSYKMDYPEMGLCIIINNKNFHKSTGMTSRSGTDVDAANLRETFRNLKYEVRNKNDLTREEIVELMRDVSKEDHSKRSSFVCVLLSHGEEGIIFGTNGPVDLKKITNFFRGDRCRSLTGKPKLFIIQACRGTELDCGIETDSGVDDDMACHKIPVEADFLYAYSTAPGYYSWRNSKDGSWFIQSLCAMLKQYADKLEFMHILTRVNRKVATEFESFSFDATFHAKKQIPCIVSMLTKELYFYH
Cytochrome P450 3A4 (Homo sapiens), sequence (P08684 whole entry, looked up): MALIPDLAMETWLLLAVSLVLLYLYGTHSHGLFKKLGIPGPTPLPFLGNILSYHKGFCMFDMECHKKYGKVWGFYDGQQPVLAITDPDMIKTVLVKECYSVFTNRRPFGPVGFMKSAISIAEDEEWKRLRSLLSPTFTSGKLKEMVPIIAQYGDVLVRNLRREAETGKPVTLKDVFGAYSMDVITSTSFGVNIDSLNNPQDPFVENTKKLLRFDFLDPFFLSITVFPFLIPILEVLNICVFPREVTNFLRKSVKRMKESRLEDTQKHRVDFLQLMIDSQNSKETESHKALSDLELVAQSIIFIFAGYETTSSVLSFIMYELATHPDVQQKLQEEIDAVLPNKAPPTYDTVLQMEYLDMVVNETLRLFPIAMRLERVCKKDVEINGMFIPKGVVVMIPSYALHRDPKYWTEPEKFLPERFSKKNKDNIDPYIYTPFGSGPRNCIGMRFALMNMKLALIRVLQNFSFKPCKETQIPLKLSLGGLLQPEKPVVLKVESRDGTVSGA
Cytochrome P450 3A7 (Homo sapiens), sequence (P24462 whole entry, looked up): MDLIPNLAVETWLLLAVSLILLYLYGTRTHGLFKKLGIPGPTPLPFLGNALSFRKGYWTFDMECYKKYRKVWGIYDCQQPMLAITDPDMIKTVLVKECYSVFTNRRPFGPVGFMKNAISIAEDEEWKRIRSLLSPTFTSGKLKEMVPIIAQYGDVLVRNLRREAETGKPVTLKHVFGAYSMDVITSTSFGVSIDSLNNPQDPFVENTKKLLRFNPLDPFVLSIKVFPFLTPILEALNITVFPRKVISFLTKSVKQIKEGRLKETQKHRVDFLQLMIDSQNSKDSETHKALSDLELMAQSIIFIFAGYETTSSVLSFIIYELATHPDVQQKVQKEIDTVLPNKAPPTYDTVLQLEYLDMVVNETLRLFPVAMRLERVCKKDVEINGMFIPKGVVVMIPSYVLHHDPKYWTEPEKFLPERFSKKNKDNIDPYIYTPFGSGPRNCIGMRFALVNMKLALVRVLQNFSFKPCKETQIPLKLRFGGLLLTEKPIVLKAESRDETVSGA

COC(=O)c1ccccc1C(=O)OC
not listed: CYP3A5 (gene 1577) | [14]
inactive: all other assays above

CCOc1cc(Oc2ccc(C(F)(F)F)cc2Cl)ccc1[N+](=O)[O-]
active: [3] 5.27 µM | [5] 34.4 µM | [6] 69.3 µM | CYP2C8 (gene 1558) 74.2 µM | CYP2C9 (gene 1559) 35.7 µM | [7] 12.2 µM | [8] 78 µM | [11] 75.8 µM | [12] 30.4 µM | [13] 39.1 µM
inactive: [1] | Caspase-3 (Homo sapiens) | [2] | [4] | [9] | [10]

CCCC1COC(Cn2cncn2)(c2ccc(Cl)cc2Cl)O1 (stereo unspecified)
active: [3] 50 µM | [5] 30.9 µM | [6] 74.5 µM | CYP2C8 (gene 1558) 36.4 µM | CYP2C9 (gene 1559) 34.8 µM | [8] 30.7 µM | [11] 29.5 µM | [12] 36.3 µM | [13] 31.7 µM
inactive: [1] | Caspase-3 (Homo sapiens) | [2] | [4] | [9] | [10] | CYP3A5 (gene 1577)

Cc1ccc(-c2c(Cl)nc(C#N)n2S(=O)(=O)N(C)C)cc1
inactive: [1] | Caspase-3 (Homo sapiens) | [3] | [9] | [10]
active: [2] 0.01 µM | [4] 89.8 µM | [5] 5 µM | [6] 5.98 µM | CYP2C8 (gene 1558) 9.33 µM | CYP2C9 (gene 1559) 7.78 µM | [7] 24.8 µM | [8] 21.7 µM | [11] 83.5 µM | [12] 4.76 µM | [13] 73.9 µM

CCCCC(CC)COC(=O)c1ccccc1C(=O)OCC(CC)CCCC (stereo unspecified)
active: [3] 50 µM | [5] 19 µM
not listed: [7] | CYP3A5 (gene 1577) | [14]
inactive: all other assays above

CO/C=C(/C(=O)OC)c1ccccc1Oc1cc(Oc2ccccc2C#N)ncn1
active: [3] 84.5 µM and 65.9 µM and 66.5 µM | [5] 75.2 µM and 72.2 µM and 71.5 µM | [6] 84.1 µM and 83.3 µM and 82.3 µM | CYP2C8 (gene 1558) 79.9 µM and 79.2 µM and 78.1 µM | CYP2C9 (gene 1559) 79.1 µM and 79 µM and 93.4 µM | [8] 77.9 µM and 94.2 µM and 77.2 µM | [9] 13 µM and 13.3 µM | [12] 82.4 µM and 75.6 µM and 73.2 µM | [13] 76.3 µM and 66.9 µM and 65.6 µM
inactive: [1] | Caspase-3 (Homo sapiens) | [2] | [4] | [14] | [9] | [10] | [11]

CCON=C(CC)C1=C(O)CC(c2c(C)cc(C)cc2C)CC1=O (stereo unspecified)
active: [5] 29.5 µM | [6] 23.5 µM | CYP2C8 (gene 1558) 50 µM | [13] 18.9 µM
not listed: [7] | [11] | CYP3A5 (gene 1577) | [14]
inactive: all other assays above

CN(C)C(=S)SSC(=S)N(C)C
active: [5] 50 µM
not listed: CYP3A5 (gene 1577) | [14]
inactive: all other assays above

C#CCOS(=O)OC1CCCCC1Oc1ccc(C(C)(C)C)cc1 (stereo unspecified)
active: [1] 11.4 µM | Caspase-3 (Homo sapiens) 29 µM | [4] 31.3 µM | [5] 26.6 µM | [6] 26.3 µM | CYP2C8 (gene 1558) 29.9 µM | CYP2C9 (gene 1559) 25.6 µM | [7] 28.8 µM | [8] 15.2 µM | [11] 29.5 µM | CYP3A5 (gene 1577) 30.1 µM | [12] 18.7 µM
inactive: [2] | [3] | [9] | [10] | [13]

CCOC(=O)C(Cl)Cc1cc(-n2nc(C)n(C(F)F)c2=O)c(F)cc1Cl (stereo unspecified)
active: [5] 50 µM | [6] 41.1 µM | CYP2C8 (gene 1558) 23.3 µM | CYP2C9 (gene 1559) 25.5 µM | [7] 18.7 µM | [11] 34.3 µM
not listed: CYP3A5 (gene 1577) | [14]
inactive: all other assays above

CC(C)C1(C)N=C(c2nc3ccccc3cc2C(=O)O)NC1=O (stereo unspecified)
active: [3] 28.7 µM | [5] 6.39 µM | [6] 14.1 µM | [7] 18.8 µM
not listed: CYP3A5 (gene 1577) | [14]
inactive: all other assays above

CC1=C(C(=O)Nc2ccccc2)SCCO1
active: [3] 50 µM | [5] 45 µM | [12] 50 µM
not listed: CYP3A5 (gene 1577) | [14]
inactive: all other assays above
